Results filed as inconclusive are left out. The source made the active and inactive calls. Unless noted, the call rests on the fitted dose curve; in most records, active means well fitted curve in either direction with a large enough effect (not every such curve was filed as active); inconclusive means small, poorly fitted or top-dose-only effect, or another doubt; inactive means flat fitted curve, though single readings scatter.
Tests used:
[1] = AP1 Signaling Pathway (AID 357); settings: ME-180 AP-1-bla reporter, EGF-induced, beta-lactamase ratio, 5 h; at 7.69 µM (top of the series) unless noted; further: on the % scale 0 is the no-effect control and ±100 the full control effect
How it was run: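 In this screen, ME-180 cells in Opti-MEM with 0.5% dialyzed FBS received EC50 EGF and compound titrations for 5 h. AP-1 reporter beta-lactamase was detected via CCF4 ratio, giving AC50 for positive and negative modulators.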

[2] = NFAT Signaling Pathway (AID 444); settings: Jurkat NFAT-bla M1, carbachol, beta-lactamase ratio, 5 h; at 7.69 µM (top of the series) unless noted;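 further: carbachol stimulus at about its EC50 of 1 µM final; on the % scale 0 is the no-effect control and ±100 the full control effect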
How it was run: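 Jurkat cells with NFAT-driven β-lactamase reporter and co-expressed M1 receptor, stimulated with carbachol (final 1 uM, ~EC50), compound titration, 5 h at 37 °C. CCF4 loaded 1 h at RT; 460/530 nm ratio gave %activity and AC50.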

[3] = Stat Signaling Pathway (AID 446); settings: ME-180 SIE beta-lactamase reporter, IL-6 stimulated, 5 h; at 7.69 µM (top of the series) unless noted;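 further: ME-180 cervical cancer cells given 40 pM IL-6 alongside compound; SIE-controlled beta-lactamase reporter measured as 460/530 nm FRET emission ratio; on the % scale 0 is the no-effect control and ±100 the full control effect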
How it was run: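 IL-6/STAT signaling read in ME-180 cells via an SIE beta-lactamase reporter. Stimulus was 40 pM IL-6 (its AC50) for 5 hrs, so both activation and inhibition register.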

[4] = target: Glucocorticoid receptor (Homo sapiens) (UniProt P04150); assay: GR-GFP Redistribution (AID 450;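 active means compounds whose dose series gives a full or clear partial fitted curve of increased nuclear translocation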; further: potency means the concentration at half of the fitted maximal effect); settings: U2OS GR-GFP nuclear translocation, laser cytometry, 2 h
[5] = target: Glucocorticoid receptor (Homo sapiens) (UniProt P04150); assay: GR-EFC Redistribution (AID 451; calls by dose curve; further: potency means the concentration at half of the fitted maximal effect); settings: CHO-K1 GR-EFC translocation, beta-gal luminescence, 2 h
How it was run: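 CHO-K1 cells expressing nuclear EA and GR-ED fragments of b-gal; compounds titrated up to 46 uM final, 2 h at 37 C. GR nuclear translocation read as complemented b-gal luminescence after 1 h RT detection.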

[6] = target: 3',5'-cyclic-AMP phosphodiesterase 4B (Homo sapiens) (UniProt Q07343); assay: qHTS Assay for Inhibitors of PDE-IV (AID 607; active means well fitted activation curve with a large enough effect in the main read-out, with a control signal flat, not every such curve was filed as active; further: % of control where 0% means no effect)
How it was run: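 Live HEK293 cells with a modified cyclic nucleotide-gated (CNG) channel report intracellular cAMP via membrane-potential dye fluorescence (ex 535/em 590 nm). Endogenous PDE-IV was targeted. Compounds were tested at up to 22.9 uM final; RO 20-1724 100 uM served as control.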

[7] = qHTS Assay for Identification of Small Molecule Agonists for Hypoxia Response Element Signaling Pathway (AID 914; active means well fitted activation curve with a large enough effect in the signal ratio, with a control signal flat, not every such curve was filed as active; the % refers to the signal ratio; further: % of control where 0% means no effect); settings: ME-180 HRE-bla reporter, beta-lactamase ratio, CoCl2, 17 h; active compounds read high
How it was run: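 Cells were plated overnight, pin-dosed with compound in a titration series, co-stimulated with EC50 CoCl2 and incubated 17 hours at 37 degrees Celsius. CCF4 substrate was then loaded, and AC50 values came from the 460nm/530nm ratio.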

[8] = target: Cytochrome P450 1A2 (Homo sapiens) (UniProt P05177); assay: p450-cyp1a2 (AID 410; calls by dose curve;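 further: -100% = full effect of reference inhibitor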)
How it was run: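 Human CYP1A2 (20nM) demethylated Luciferin-ME at its Km (100uM) in 100mM KPO4. After 10 min compound preincubation, NADPH regeneration ran the reaction 60 min at room temperature. Luciferin was read by luminescence, normalized to 57 uM furafylline.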

[9] = target: Mitogen-activated protein kinase 10 (Mus musculus) (UniProt Q61831); assay: JNK3 AlphaScreen Assay (AID 530);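 further: kinase came from lysate of stimulated human HepG2 cells; signal reports phosphorylation of biotinylated GST-cJun 1-79 at Ser73 with 10 µM ATP; on the % scale 0 is the no-effect control and ±100 the full control effect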
How it was run: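 qHTS format: compounds tested as titrations against IL-1beta/TNF-alpha-activated HepG2 lysate JNK3 with biotin-GST-cJun substrate and 10 uM ATP at room temperature. Loss of anti-phospho-cJun AlphaScreen signal indicates inhibition.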

[10] = target: Guanine nucleotide-binding protein G(i) subunit alpha-1 (Homo sapiens) (UniProt P63096); assay: qHTS Assay for Inhibitors of RGS12 GoLoco Motif Activity (Green Fluorophore) (AID 879; active means well fitted curve in the direction sought with a large enough effect; an effect the other way counts as inactive or inconclusive;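 further: 0% = labeled peptide with Gαi1 and full inhibition = labeled peptide alone without protein; negative values mean loss of peptide binding seen as reduced polarization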)
How it was run: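 Fluorescence polarization assay: 50 nM Gαi1 with 10 nM FITC-labeled RGS12 GoLoco peptide in 10 mM Tris pH 7.5, 150 mM NaCl, 0.1 mM GDP, 0.05% NP40, 10 min at room temperature with compound.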

[11] = target: Cytochrome P450 3A4 (Homo sapiens) (UniProt P08684); assay: qHTS Assay for Activators of Cytochrome P450 3A4 (AID 885; active means well fitted curve in the direction sought with a large enough effect; an effect the other way counts as inactive or inconclusive; further: nearly all actives have a fitted effect of over 65% in size)
How it was run: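 Quantitative HTS format: compounds preincubated with 20nM human CYP3A4 and Luciferin-PPXE substrate at KM, reaction started by NADPH regeneration, stopped after 60 min, luciferase luminescence read 20 min later.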

[12] = target: Cytochrome P450 2D6 (Homo sapiens) (UniProt P10635); assay: qHTS Assay for Inhibitors and Substrates of Cytochrome P450 2D6 (AID 891; active means well fitted curve in the direction sought with a large enough effect; an effect the other way counts as inactive or inconclusive; further: potency means the concentration at half of the fitted maximal effect; nearly all actives have a fitted effect of over 60% in size)
How it was run: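 Human CYP2D6 (5 nM) with 30 uM Luciferin-ME EGE (at Km) in 100 mM KPO4, compound preincubated 10 min, then NADPH regeneration system for 60 min at room temperature. Luciferin read by luminescence; normalized to 1.43 uM quinidine.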

[13] = qHTS Assay for Identification of Small Molecule Antagonists for NFkB Signaling Pathway (AID 895; active means well fitted inhibition curve with a large enough effect in the signal ratio, with a control signal flat, not every such curve was filed as active; the % refers to the signal ratio; further: on the % scale 0 is the no-effect control and ±100 the full control effect)
How it was run: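 ME-180 NFkB-bla cells (beta-lactamase under NFkB response element), plated overnight, treated with compound then 10 pM TNF alpha (about EC50) for 5 hrs at 37 C. LiveBLAzer FRET read at 460/530 nm emission, 405 nm excitation.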

[14] = qHTS Assay for Identification of Small Molecule Agonists for Thrombopoietin (TPO) Signaling Pathway (AID 917; active means well fitted curve in the direction sought with a large enough effect; an effect the other way counts as inactive or inconclusive; further: on the % scale 0 is the no-effect control and ±100 the full control effect)
How it was run: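 Murine Ba/F3 cells stably expressing human TPO receptor and a Glycoprotein IIb promoter–luciferase reporter were IL-3-starved overnight, then treated with compounds plus TPO (26 pM final, its EC50) for 24 hrs at 37 C; luminescence was read.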

[15] = target: Muscarinic acetylcholine receptor M1 (Rattus norvegicus) (UniProt P08482); assay: qHTS Assay for Antagonists of Acetylcholine Muscarinic M1 Receptor: Measurement of IP-One Response (AID 944; active means well fitted curve in the direction sought with a large enough effect; an effect the other way counts as inactive or inconclusive; further: nearly all actives have a fitted effect of over 75% in size)
How it was run: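 CHO cells expressing rat M1 receptor, recovered overnight, were pre-incubated 10 min with compound, then stimulated 30 min with carbachol at EC80 (200 nM) in LiCl-containing buffer, pH 7.4. IP1 accumulation was read by HTRF (620/665 nm).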

[16] = target: Pyruvate kinase (Leishmania mexicana) (UniProt Q27686); assay: qHTS Validation Assay for Inhibitors of Leishmania Mexicana Pyruvate Kinase (AID 945; active means well fitted curve in the direction sought with a large enough effect; an effect the other way counts as inactive or inconclusive;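 further: 0% = DMSO only neutral control wells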)
How it was run: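 The enzyme is a highly purified E451W mutant of LmPYK used at 0.2 nM. It converts 0.5 mM PEP and 0.1 mM ADP over 1 h at room temperature; product ATP is quantified by luciferase luminescence relative to DMSO controls.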

[17] = target: Pyruvate kinase PKM (Homo sapiens) (UniProt P14618); assay: qHTS Assay for Activators of Human Muscle Pyruvate Kinase (AID 954; active means well fitted curve in the direction sought with a large enough effect, not every such curve was filed as active;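 further: 0% = uninhibited enzyme and -100% = no enzyme or full thiadiazolimine inhibition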)
How it was run: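 Enzyme was run at intermediate activity so both inhibitors and activators could be detected. ATP formed from ADP and PEP by 0.1 nM human PKM2 during a 1 h room-temperature incubation was quantified by coupled luciferase luminescence.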

[18] = target: Alpha-galactosidase (Coffea arabica) (UniProt Q42656); assay: Counterscreen for Glucocerebrosidase Inhibitors: qHTS Assay for Coffee Bean alpha-Galactosidase at pH 4.5 (AID 957; active means well fitted curve in the direction sought with a large enough effect; an effect the other way counts as inactive or inconclusive;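 further: plate controls were enzyme alone for no effect and no enzyme for full effect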)
How it was run: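 Green coffee bean enzyme (2 nM final) was incubated with compounds (0.7 nM to 77 uM) and 4-methylumbelliferyl alpha-D-galactopyranoside (80 uM final) in 50 mM citric acid, 0.005% Tween-20, pH 4.5, 20 min at room temperature; AC50 from Hill fits.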

[19] = target: Alpha-galactosidase A (Homo sapiens) (UniProt P06280); assay: Counterscreen for Glucocerebrosidase Inhibitors: qHTS Assay for Human alpha-Galactosidase at pH 4.5 (AID 992; active means well fitted curve in the direction sought with a large enough effect; an effect the other way counts as inactive or inconclusive; further: 0% is about no effect)
How it was run: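 Read-out is 4-methylumbelliferone fluorescence (365 nm excitation, 440 nm emission) after a pH 10 NaOH/glycine stop. Reactions held 2 nM enzyme and 80 uM substrate at pH 4.5 for 20 min at room temperature.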

[20] = target: alpha-glucosidase (Oryza sativa, rice) (UniProt Q653V4); assay: Counterscreen for Glucocerebrosidase Inhibitors: qHTS Assay for Rice alpha-Glucosidase at pH 5.0 (AID 997; active means well fitted curve in the direction sought with a large enough effect; an effect the other way counts as inactive or inconclusive;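 further: 0% = full activity with enzyme and -100% = basal without enzyme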)
How it was run: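 Rice alpha-glucosidase (4 nM final) with 400 uM 4-methylumbelliferyl-alpha-D-glucopyranoside in citrate buffer pH 5.0, 20 min at room temperature, stopped at pH 10; fluorescence 365/440 nm, compounds 0.7 nM–77 uM, AC50 from Hill fits.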

[21] = target: Alpha-galactosidase (Coffea arabica) (UniProt Q42656); assay: Counterscreen for Glucocerebrosidase Inhibitors: qHTS Assay for Coffee Bean alpha-Galactosidase at pH 5.9 (AID 998; active means well fitted curve in the direction sought with a large enough effect; an effect the other way counts as inactive or inconclusive;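 further: plate controls were uninhibited enzyme for no effect and no-enzyme basal signal for full effect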)
How it was run: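 Green coffee bean enzyme (2 nM) with 4-methylumbelliferyl alpha-D-galactopyranoside (80 uM) in 50 mM citric acid, 0.005% Tween-20, pH 5.9, 20 min at room temperature; compounds 0.7 nM–77 uM. Stopped at pH 10, fluorescence Ex365/Em440; Hill-fit AC50.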

[22] = target: Cytochrome P450 3A4 (Homo sapiens) (UniProt P08684); assay: qHTS Assay for Inhibitors and Substrates of Cytochrome P450 3A4 (AID 884; active means well fitted curve in the direction sought with a large enough effect; an effect the other way counts as inactive or inconclusive; further: on the % scale 0 is the no-effect control and ±100 the full control effect; nearly all actives have a fitted effect of over 50% in size)
How it was run: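 20 nM human CYP3A4 with 25 uM Luciferin-PPXE (at KM) in 200 mM KPO4, preincubated 10 min with compound; NADPH regeneration started a 60 min RT reaction. Luciferin detected by luminescence, normalized to 57 uM ketoconazole as full inhibition.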

[23] = target: Cytochrome P450 2C19 (Homo sapiens) (UniProt P33261); assay: qHTS Assay for Inhibitors and Substrates of Cytochrome P450 2C19 (AID 899; active means well fitted curve in the direction sought with a large enough effect; an effect the other way counts as inactive or inconclusive; further: on the % scale 0 is the no-effect control and ±100 the full control effect; nearly all actives have a fitted effect of over 60% in size)
How it was run: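 5 nM human CYP2C19 with 10uM Luciferin-H EGE (at KM) in 50mM KPO4, compound preincubated 10 min at 37C, then NADPH regeneration for 60 min at 37C. Luciferin read by luminescence after detection reagent; normalized to 57uM ketoconazole as full inhibition.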

Chain of Glucocorticoid receptor (Homo sapiens) (P04150 whole entry, looked up, the tested form may be a part): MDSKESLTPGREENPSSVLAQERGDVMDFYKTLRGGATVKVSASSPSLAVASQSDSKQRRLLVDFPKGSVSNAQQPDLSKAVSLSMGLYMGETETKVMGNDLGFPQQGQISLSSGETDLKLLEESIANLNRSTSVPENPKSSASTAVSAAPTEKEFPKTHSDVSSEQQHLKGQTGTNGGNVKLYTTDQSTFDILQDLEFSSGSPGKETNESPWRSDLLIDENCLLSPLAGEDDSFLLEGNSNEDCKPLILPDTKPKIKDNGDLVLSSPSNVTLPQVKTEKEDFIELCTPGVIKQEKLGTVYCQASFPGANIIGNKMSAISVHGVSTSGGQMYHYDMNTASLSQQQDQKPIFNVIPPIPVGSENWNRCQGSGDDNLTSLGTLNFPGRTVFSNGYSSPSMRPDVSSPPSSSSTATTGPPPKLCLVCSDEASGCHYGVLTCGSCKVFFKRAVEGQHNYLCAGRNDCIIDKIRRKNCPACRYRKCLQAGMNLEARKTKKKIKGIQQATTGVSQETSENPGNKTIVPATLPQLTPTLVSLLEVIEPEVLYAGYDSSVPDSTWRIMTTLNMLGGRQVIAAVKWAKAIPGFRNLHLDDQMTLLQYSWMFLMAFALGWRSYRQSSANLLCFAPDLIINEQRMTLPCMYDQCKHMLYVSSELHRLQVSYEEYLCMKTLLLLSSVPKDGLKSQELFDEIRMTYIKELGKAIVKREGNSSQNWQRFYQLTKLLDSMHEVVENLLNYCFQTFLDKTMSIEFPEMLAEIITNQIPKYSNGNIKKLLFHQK
Chain of 3',5'-cyclic-AMP phosphodiesterase 4B (Homo sapiens) (Q07343 whole entry, looked up): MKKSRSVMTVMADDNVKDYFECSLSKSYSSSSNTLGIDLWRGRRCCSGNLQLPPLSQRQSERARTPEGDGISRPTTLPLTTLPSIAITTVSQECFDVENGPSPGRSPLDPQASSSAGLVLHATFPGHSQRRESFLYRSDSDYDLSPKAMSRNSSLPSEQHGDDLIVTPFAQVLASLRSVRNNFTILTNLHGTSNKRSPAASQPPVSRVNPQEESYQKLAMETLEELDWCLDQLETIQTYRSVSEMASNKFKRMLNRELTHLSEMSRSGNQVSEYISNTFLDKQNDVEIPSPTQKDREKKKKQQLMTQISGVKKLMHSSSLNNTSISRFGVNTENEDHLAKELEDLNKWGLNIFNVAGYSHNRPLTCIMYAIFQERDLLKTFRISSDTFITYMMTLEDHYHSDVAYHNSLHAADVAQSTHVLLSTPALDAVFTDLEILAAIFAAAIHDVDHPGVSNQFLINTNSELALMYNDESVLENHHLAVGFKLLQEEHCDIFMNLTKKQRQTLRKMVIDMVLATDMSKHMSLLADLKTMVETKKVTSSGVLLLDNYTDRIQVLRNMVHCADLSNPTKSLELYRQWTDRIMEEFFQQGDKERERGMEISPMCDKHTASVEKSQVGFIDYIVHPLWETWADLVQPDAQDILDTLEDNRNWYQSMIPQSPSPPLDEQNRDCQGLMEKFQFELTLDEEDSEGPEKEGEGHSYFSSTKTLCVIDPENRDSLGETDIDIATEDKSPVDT
Chain of Cytochrome P450 3A4 (Homo sapiens) (P08684 whole entry, looked up): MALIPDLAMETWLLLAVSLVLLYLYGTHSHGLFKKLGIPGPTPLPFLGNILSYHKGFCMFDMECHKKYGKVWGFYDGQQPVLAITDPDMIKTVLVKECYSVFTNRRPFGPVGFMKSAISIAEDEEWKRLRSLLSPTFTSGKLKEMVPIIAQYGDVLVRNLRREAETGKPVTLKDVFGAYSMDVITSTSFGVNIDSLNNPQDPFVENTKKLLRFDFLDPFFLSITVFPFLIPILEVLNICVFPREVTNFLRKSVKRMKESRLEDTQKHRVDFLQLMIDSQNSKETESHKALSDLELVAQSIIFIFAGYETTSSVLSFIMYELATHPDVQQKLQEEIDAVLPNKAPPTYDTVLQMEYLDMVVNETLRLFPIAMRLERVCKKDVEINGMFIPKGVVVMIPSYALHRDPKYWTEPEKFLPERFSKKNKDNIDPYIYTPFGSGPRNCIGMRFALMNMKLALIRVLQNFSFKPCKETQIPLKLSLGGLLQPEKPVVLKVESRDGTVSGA
Chain of Alpha-galactosidase (Coffea arabica) (Q42656 whole entry, looked up): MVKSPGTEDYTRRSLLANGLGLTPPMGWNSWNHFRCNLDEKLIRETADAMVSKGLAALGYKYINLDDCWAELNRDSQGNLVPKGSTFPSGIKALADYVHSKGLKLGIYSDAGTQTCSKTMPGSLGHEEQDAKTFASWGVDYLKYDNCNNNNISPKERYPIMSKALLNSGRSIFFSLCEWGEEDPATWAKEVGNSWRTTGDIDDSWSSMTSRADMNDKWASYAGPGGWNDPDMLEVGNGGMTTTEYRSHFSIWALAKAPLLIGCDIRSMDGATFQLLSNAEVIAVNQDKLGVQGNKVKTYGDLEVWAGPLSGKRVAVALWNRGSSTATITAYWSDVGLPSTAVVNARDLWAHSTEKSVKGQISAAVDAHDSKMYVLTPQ
Chain of Cytochrome P450 2D6 (Homo sapiens) (P10635 whole entry, looked up): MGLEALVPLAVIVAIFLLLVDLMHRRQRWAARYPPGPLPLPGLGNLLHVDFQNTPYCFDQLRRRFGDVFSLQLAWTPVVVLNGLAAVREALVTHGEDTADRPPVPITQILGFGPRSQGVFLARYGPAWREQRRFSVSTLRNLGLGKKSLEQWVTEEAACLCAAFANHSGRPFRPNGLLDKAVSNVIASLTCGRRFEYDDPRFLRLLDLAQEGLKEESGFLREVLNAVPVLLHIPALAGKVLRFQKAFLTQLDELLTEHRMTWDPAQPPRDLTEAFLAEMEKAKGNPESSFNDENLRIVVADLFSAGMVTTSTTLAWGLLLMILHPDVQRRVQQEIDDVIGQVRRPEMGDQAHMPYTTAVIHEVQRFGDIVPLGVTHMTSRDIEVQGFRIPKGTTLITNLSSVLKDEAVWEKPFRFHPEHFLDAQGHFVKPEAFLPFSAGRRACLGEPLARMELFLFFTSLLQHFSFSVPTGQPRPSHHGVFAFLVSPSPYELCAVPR
Chain of Cytochrome P450 1A2 (Homo sapiens) (P05177 whole entry, looked up): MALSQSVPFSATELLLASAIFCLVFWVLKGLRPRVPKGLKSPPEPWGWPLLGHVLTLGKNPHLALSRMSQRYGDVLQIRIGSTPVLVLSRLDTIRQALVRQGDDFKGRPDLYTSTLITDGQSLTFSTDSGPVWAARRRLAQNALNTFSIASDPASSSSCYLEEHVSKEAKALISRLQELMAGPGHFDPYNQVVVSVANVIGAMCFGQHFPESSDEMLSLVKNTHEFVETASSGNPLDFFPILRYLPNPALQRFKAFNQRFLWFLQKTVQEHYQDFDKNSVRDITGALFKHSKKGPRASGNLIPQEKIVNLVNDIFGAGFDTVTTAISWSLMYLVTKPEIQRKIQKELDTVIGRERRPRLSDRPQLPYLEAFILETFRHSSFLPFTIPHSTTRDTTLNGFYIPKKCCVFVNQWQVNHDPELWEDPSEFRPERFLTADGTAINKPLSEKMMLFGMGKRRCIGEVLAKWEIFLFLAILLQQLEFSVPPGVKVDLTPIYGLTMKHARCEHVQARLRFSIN
Chain of Alpha-galactosidase A (Homo sapiens) (P06280 whole entry, looked up): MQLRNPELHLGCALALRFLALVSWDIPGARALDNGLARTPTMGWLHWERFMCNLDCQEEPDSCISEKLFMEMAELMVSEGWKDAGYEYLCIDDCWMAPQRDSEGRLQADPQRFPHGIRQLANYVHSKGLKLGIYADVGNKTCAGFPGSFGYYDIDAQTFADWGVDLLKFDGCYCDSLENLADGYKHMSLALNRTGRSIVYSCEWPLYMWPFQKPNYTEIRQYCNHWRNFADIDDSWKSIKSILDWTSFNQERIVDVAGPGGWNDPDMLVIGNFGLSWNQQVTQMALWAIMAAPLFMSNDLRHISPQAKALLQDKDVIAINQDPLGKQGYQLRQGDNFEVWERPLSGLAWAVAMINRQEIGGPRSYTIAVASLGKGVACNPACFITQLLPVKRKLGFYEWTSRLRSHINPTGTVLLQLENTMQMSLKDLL
Chain of Cytochrome P450 2C19 (Homo sapiens) (P33261 whole entry, looked up): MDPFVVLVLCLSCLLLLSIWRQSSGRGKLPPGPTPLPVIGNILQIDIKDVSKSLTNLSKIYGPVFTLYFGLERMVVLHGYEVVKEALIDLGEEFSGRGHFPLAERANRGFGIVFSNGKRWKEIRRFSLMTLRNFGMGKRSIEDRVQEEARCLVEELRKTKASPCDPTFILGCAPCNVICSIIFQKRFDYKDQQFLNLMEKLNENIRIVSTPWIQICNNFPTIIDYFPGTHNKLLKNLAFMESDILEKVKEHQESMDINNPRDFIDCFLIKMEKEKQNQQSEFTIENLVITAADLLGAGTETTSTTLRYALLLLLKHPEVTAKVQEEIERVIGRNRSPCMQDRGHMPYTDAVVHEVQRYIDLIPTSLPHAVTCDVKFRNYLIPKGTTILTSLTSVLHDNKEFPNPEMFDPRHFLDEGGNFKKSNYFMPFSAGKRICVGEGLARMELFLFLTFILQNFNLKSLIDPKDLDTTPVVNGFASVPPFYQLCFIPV
Chain of Muscarinic acetylcholine receptor M1 (Rattus norvegicus) (P08482 whole entry, looked up): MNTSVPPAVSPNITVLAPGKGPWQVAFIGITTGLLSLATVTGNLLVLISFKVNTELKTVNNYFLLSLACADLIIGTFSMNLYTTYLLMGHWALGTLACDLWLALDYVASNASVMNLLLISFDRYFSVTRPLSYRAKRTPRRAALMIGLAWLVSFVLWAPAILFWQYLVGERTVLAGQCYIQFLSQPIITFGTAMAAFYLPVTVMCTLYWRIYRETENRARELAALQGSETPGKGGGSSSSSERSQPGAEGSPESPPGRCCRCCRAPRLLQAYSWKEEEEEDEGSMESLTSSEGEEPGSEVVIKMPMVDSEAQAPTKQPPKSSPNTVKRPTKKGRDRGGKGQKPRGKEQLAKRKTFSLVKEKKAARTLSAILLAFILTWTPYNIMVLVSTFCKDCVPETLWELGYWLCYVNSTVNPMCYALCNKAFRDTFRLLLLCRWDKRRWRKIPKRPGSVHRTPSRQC

O=C(O)[C@H]1C2c3ccccc3C(c3ccccc32)[C@@H]1C(=O)NCC1CC1
inactive: activity change, negative = inhibition [1] 1.37% | activity change, negative = inhibition [2] -3.96% | activity, negative = inhibition [3] 26.5% | Potency [4] > 46 µM | Potency [5] > 9.22 µM | outcome [6] | activation [7] -0.158%

COc1ccc2c3c1O[C@@H]1C(=O)CC[C@@]4(O)[C@@H](C2)N(CC2CC2)CC[C@]314
active: Potency [12] 5.01 µM
inactive: activity change, negative = inhibition [1] -5.48% [at 38 µM] | Potency [8] | activity, negative = inhibition [3] 4.82% [at 38 µM] | Potency [4] > 46 µM | Potency [5] > 46 µM | Potency [9] | outcome [6] | outcome [10] | Potency [11] | Potency [13] | outcome [14] | Potency [15] | outcome [16] | outcome [17] | outcome [18] | outcome [19] | outcome [20] | outcome [21]

C[C@H]1CC[C@@]2(NC1)O[C@@H]1C[C@@H]3[C@@H]4CC=C5C[C@@H](O)CC[C@]5(C)[C@@H]4CC[C@]3(C)[C@H]1[C@@H]2C
inactive: activity change, negative = inhibition [2] 24.2% | activity, negative = inhibition [3] 7.42% | Potency [4] > 46 µM | Potency [5] > 9.22 µM | activity change, negative = inhibition [9] -0.366% [at 11.4 µM] | outcome [6] | activity change, negative = inhibition [22] 33.7% [at 11.4 µM]

C[C@H](CN(C)C)C(C#N)(c1ccccc1)c1ccccc1
inactive: activity change, negative = inhibition [1] 0.906% | activity, negative = inhibition [3] 4.38% | Potency [4] > 46 µM | Potency [5] > 9.22 µM | activity change, negative = inhibition [9] 6.57% [at 11.4 µM] | outcome [6] | activity change, positive = activation [11] -41.5% [at 11.4 µM]

c1cc(C2N3CCCN2CC3)ccn1 (stereo unspecified)
inactive: activity change, negative = inhibition [1] 2.62% | activity, negative = inhibition [3] 3.03% | Potency [4] > 46 µM | Potency [5] > 9.22 µM | outcome [6] | Potency [23]

Reference: PubChem BioAssay (NCATS)
